Each structure is given as a SMILES string. Results filed as inconclusive are left out. The source made the active and inactive calls. The calls were made as follows: active = hit-call score of the fitted dose curve at least 0.9, where 1 is the maximum; inconclusive = response in the unintended direction; inactive = score below 0.9.

human Retinoid X Receptor beta (RXRb), RXRB (gene 6257), sequence (P28702 whole entry, looked up, the tested form may be a part): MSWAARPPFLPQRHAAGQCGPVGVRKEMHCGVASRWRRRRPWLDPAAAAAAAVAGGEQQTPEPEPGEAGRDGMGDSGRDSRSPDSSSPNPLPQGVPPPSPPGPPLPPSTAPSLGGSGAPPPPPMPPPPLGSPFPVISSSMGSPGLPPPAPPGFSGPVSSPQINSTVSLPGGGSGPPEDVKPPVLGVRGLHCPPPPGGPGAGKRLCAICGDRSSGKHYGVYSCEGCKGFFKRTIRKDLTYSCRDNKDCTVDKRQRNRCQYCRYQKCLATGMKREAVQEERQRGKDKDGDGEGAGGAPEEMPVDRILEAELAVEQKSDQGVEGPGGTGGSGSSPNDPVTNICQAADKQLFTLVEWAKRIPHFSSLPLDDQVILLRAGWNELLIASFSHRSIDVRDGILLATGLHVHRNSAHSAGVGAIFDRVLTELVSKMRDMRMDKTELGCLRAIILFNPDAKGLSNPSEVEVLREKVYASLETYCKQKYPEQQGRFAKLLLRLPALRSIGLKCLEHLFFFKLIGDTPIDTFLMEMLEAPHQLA

The target in this test is human Retinoid X Receptor beta (RXRb), RXRB (gene 6257) (UniProt P28702). The experiment in a line: ATG_RXRb_TRANS: Attagene TRANS-FACTORIAL HepG2 Assay for human Retinoid X Receptor beta (RXRb) (AID 2283013). The method in brief:
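Read-out: reporter mRNA induction via RT-PCR plus capillary electrophoresis fluorescence, analysed as signal increase relative to DMSO. Cells were human HepG2, transiently transfected with GAL4-UAS reporter constructs and chimeric receptor-Gal4 fusions, dosed for 24 h.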
Take `CCCCCCCCCCCCOS(=O)(=O)O`: the AC50 was 33.4 µM (active).
Take `CCOP(=S)(OCC)Oc1ccc(Cl)cc1Cl`: the AC50 was 27.6 µM (active).
As for `CC(C)(C#N)N=NC(C)(C)C#N`, the compound was classed as inactive.
Same read-out and setting: the result for `CCCCN(CCCCO)N=O` reads “inactive”.
The same measure, in the same setting: the result for `N#CS` reads “inactive”.
Still for that read-out and setting: the value for `CN(CCCC(O)c1cccnc1)N=O` (configuration not stated) was “inactive”.
For the compound `CCCCCCCCCCBr`, the AC50 is 100 µM (active).
In the case of `O=NN1CCCCCCC1`, the result was inactive.
Take `CCCCC(CC)COC(=O)Cl` (configuration not stated): the outcome was inactive.
`Nc1nc(=S)[nH][nH]1`: the AC50 was 164 µM (active).
Regarding `CC(=O)CN(CC(C)=O)N=O`, the call was inactive.
Regarding `Clc1ccc(C(Cl)(Cl)Cl)cn1`, the compound was called inactive.
On the same count and under the same terms, the value for `O=[N+]([O-])c1ccccc1O` was “inactive”; that for `Brc1ccc(Oc2c(Br)cc(Br)cc2Br)c(Br)c1` was “inactive”.
`CCCCCCCCCCCCBr`: the result was inactive.
For `CCOC(=O)OC1=C(c2cc(C)ccc2C)C(=O)NC12CCC(OC)CC2` (configuration not stated), the result was inactive.
For `CC1(C)[C@H](/C=C2\CCSC2=O)[C@@H]1C(=O)OCc1coc(Cc2ccccc2)c1`, the outcome was inactive.
`C=C(C)C(=O)OCCCCOC(=O)C(=C)C`: the outcome was inactive.
Same read-out and setting: the result for `c1ccc2c(c1)Oc1ccccc1O2` reads “inactive”; that for `C=CC(F)(C(F)(F)F)C(F)(F)C(F)(F)F` (configuration not stated), “inactive”; that for `C=CCc1ccccc1O`, “inactive”.
As for `Cc1cc(Cl)ccc1O`, the AC50 was 100 µM (active).
On the same count and under the same terms, the value for `[F][Sn]([c]1ccccc1)([c]1ccccc1)[c]1ccccc1` was 0.00128 µM (active); that for `CCC[CH2][Sn]([CH2]CCC)([CH2]CCC)[CH2]CCC` was 0.0334 µM (active).
Still for that read-out and setting: the value for `COP(=S)(OC)Oc1cc(Cl)c(I)cc1Cl` was 38.6 µM (active).
`CCCCCCCCBr`: the compound was called inactive.
Same read-out and setting: the result for `OC[C@@H](O)[C@H]1O[C@@H]2O[C@H](C(Cl)(Cl)Cl)O[C@@H]2[C@H]1O` reads “inactive”.

Values taken from PubChem BioAssay (EPA / NIEHS).
